Results: PubChem BioAssay AID1578 (Sanford-Burnham Center for Chemical Genomics, 2009)
The whole screen tested about 290,000 compounds, of which about 3,000 (1%) were called active. No stated cut-off is given here; in the data, active means inhibition mostly above about 36% (no sharp cut-off); inactive means mostly below about 34%. The entries come from a sample that favours actives as a whole.

Test: inhibition of NOD1-driven NF-kB reporter – cell-based, luminescence, uHTS, primary screen (AID 1578);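 further: HEK-293T reporter cells stimulated with the NOD1 agonist gamma-tri-DAP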
Settings: NOD1-driven NF-kB luciferase reporter cells, at 4 µM, active compounds read high

inhibition, inactive:
CSc1ccc(/C=N/S(=O)(=O)c2ccccc2)cc1 3.8%
CO/N=C/c1ccc(Sc2ccc(C)cc2)c([N+](=O)[O-])c1 7.3%
COc1ccccc1OCCCC(=O)NC(C)c1ccccc1 (stereo unspecified) -14.4%
O=C(O)CCn1c(SCCOc2ccccc2)nc2ccccc21 -29.9%
CCCNC(=O)CN1C(=O)COc2ccc(S(=O)(=O)N3CCCCCC3)cc21 -13.3%
COc1cc(C2C3C(C)N(C)C(=O)N(C)C3N(C)C(=O)N2C)ccc1O (stereo unspecified) -20.9%
CC1Cc2ccccc2N1C(=O)CN1CCC(n2nnc3cc(C(F)(F)F)ccc32)CC1 (stereo unspecified) 23.9%
NC(=O)CC(NC(=O)c1ccccc1)c1ccc(NCCOc2ccccc2)c([N+](=O)[O-])c1 (stereo unspecified) 1.2%
COc1ccc(-c2cc3nc(C)cc(C)n3n2)cc1 -76.5%
COc1ccc(-c2nc(CN3CCN(c4ccccc4OC)CC3)c(C)o2)cc1 -31.1%
COc1cccc(N2C(=O)N(c3ccccc3Cl)C3CS(=O)(=O)CC32)c1 (stereo unspecified) -14.5%
COc1ccc(OC)c(S(=O)(=O)Nc2ccc(OCC(=O)O)cc2)c1 2.7%
O=C(CSc1cccc2cccnc12)N/N=C/c1ccc(O)cc1 -3.1%
O=C(Nc1ccccc1)Nc1cccc(C(F)(F)F)c1 -33.9%
CNC(=S)N/N=C/c1c(C)c(C(=O)c2ccc(F)cc2)n2ccccc12 0.6%
Oc1ccccc1C=Nc1ccccc1-c1nc2ccccc2[nH]1 -7.6%
COc1ccccc1NC(=O)Cn1cnc2c(nc3n2CCCCC3)c1=O -24.1%
CC(=O)N1c2ccccc2C(C)(C)C2CCC(C)CC21 (stereo unspecified) -5.9%
O=C(CSC1=NC(=O)C(Cc2ccccc2)C(=O)N1)NC1CCCCC1 (stereo unspecified) -8.3%
Cn1c(=O)c(C(=O)Nc2cnccn2)c(O)c2ccccc21 -52.8%
CCCc1nc2ccccc2c(C(=O)OCC(=O)Nc2cccc(S(=O)(=O)N3CCOCC3)c2)c1CC 25.8%
Cc1nn(-c2ccccc2)c2c1P(=O)(O)/C(=C1\N(C)c3ccccc3C1(C)C)C=N2 -9%
COc1ccc(C(C(=O)NCC2CCCO2)N(C(=O)CNC(=O)c2cccs2)c2ccc(C)cc2)cc1OC (stereo unspecified) 4.3%
N#Cc1ccccc1NC(=O)CSc1nnc(-c2ccncc2)o1 4.5%
COc1ccc(-n2c(C)c(C(C)=O)c(C(C)=O)c2C)cc1OC -0.8%
O=C1CC(N2CCN(c3ccc(O)cc3)CC2)C(=O)N1c1ccc2c(c1)OCO2 (stereo unspecified) -26.7%
O=C(Nc1ncccc1Cl)c1ccccc1F -31.4%
COc1ccc([N+](=O)[O-])cc1NC(=S)Nc1ccccc1 4.9%
O=c1c2[nH]c3ccc(F)cc3c2ncn1CCN1CCOCC1 -10.5%

inhibition, active:
Cc1cc(C(=O)CSc2nnc(-c3ccccc3F)o2)c(C)n1Cc1cccs1 58.1%
CCOC(=O)c1cccc(NC(=O)/C=C/c2ccc3c(c2)OCO3)c1 98%
CCOc1ccc2c(c1)C(C)=CC(C)(C)N2S(=O)(=O)c1ccc(NC(C)=O)cc1 74.1%
COc1ccc(OC)c2c1C(=O)C(Cl)=C(Cl)C2=O 93.8%
COc1ccc(OC)c(/C=C/C(=O)N2C(=O)c3cccc(N)c3C2=O)c1 88.6%
CC(=O)c1c(O)c2ccccc2n(C2CCCCC2)c1=O 57.4%
Cc1ccc(-c2nn(CC(=O)NCc3cc(-c4nn(C)c(=O)c5ccccc45)ccc3C)c(=O)c3ccccc23)cc1 93.8%
